HT1080-NT tox = qHTS for induction of synthetic lethality in tumor cells producing 2HG: qHTS for the HT-1080-NT fibrosarcoma cell line. HT-1080-NT fibrosarcoma viability, CellTiter-Glo ATP luminescence, 48 h. Potency, µM (highest dose often 46.1 µM), actives largely listed as cytotoxic. actives 1.6% (n = 360,000);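 note: NT is the 2HG producing partner of a matched IDH1 knockdown line; nearly all actives have a fitted effect of over 55% in size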
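HT-1080-NT; 750 cells/well; 5% FBS RPMI; 48 h compound, 37 degrees C; CellTiter-Glo luminescence; curve fitting and curve-class assignment.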
TDP1 cell noCPT = qHTS for Inhibitors of human tyrosyl-DNA phosphodiesterase 1 (TDP1): qHTS in cells in absence of CPT; DT40 Tdp1-/- hTDP1 cells, no CPT, ATP luminescence, 48 h; Potency, µM (doses to about 46.2 µM), usual class: inhibitors; actives 15% (n = 420,000); AID 686978, 2013; note: nearly all actives have a fitted effect of over 55% in size
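Chicken DT40 Tdp1-/- cells stably complemented with human TDP1 were seeded at 400 cells/well with DMSO in place of 20 nM camptothecin. After compound pinning, cells grew at least 48 hr at 37 °C; viability read by CellTiter-Glo luminescence.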
TDP1 cell CPT = qHTS for Inhibitors of human tyrosyl-DNA phosphodiesterase 1 (TDP1): qHTS in cells in presence of CPT; chicken DT40 Tdp1-/-;hTDP1 cells + 20 nM CPT, ATP luminescence, 48 h; Potency, µM (doses to about 46.2 µM), hits mostly inhibitors; actives 12% (n = 420,000); AID 686979, 2013; note: nearly all actives have a fitted effect of over 55% in size
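Chicken DT40 Tdp1-/- cells stably complemented with human TDP1 were seeded at 400 cells/well in medium containing 20 nM camptothecin, exposed to pin-transferred compounds, and grown at 37 °C for at least 48 hr. Viability was read as ATP luminescence.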
HT1080 IDH1KD tx = qHTS for induction of synthetic lethality in tumor cells producing 2HG: qHTS for the HT-1080-IDH1KD cell line; HT-1080 IDH1 knockdown viability, ATP luminescence, 48 h; Potency, µM (series often up to 46.1 µM), actives largely listed as cytotoxic; actives 2% (n = 360,000); AID 686971, 2013
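IDH1KD HT-1080 cells, 750/well, RPMI + 5% FBS; compound pinned after 2 h settling; 48 h, 37 °C; CellTiter-Glo luminescence; % activity normalised to DMSO and no-cell wells; curves fitted, classed by r2 and efficacy.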
IL1B secr inh = qHTS for Inhibitors of Inflammasome Signaling: IL-1-beta AlphaLISA Primary Screen; THP-1 LPS/ATP IL-1B secretion, AlphaLISA, 16 h; hits give low values; activity change, % at 57.5 µM; actives 4.7% (n = 360,000); AID 743279, 2014; in the data active = activity change below about -50%; inconclusive = mostly about -30% to -49%
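THP-1 cells pretreated 1 hr with compounds (up to 57.5 uM final), then stimulated with LPS (250 ng/mL final) plus ATP (1.25 mM final); secreted IL-1B measured by AlphaLISA after 16 hr, decreased signal indicating inhibition.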
Hits are given with their value; - = inactive; ? = inconclusive; . = no result given; [ ] = remark or other dose. Sampled rows, rich in hits. Any-hit rate of the full collection: about 19%. Unless noted, calls come from the whole dose curve; as a rule, active = well fitted curve in the direction sought with a large enough effect; inconclusive = small, poorly fitted or top-dose-only effect, or another doubt; inactive = no such curve, though single readings can be large; an effect the other way counts as inactive or inconclusive.

SMILES	HT1080-NT tox	TDP1 cell noCPT	TDP1 cell CPT	HT1080 IDH1KD tx	IL1B secr inh
COc1ccc(S(=O)(=O)N2CCN(C(=O)c3ccc([N+](=O)[O-])o3)CC2)cc1	?	21µM	10µM	?	-82
O=C(N/N=C/c1ccc2c(c1)OCO2)c1ccccn1	?	?	?	?	-
COc1ccc2c(-c3cnc(N4CCOCC4)nc3)c(-c3ccc(S(C)(=O)=O)cc3)sc2c1	-	14.6µM	14.6µM	-	-
COc1cccc(CNCCSc2nnnn2C)c1OCc1ccc(Cl)cc1	.	?	20.6µM	.	.
CCN(Cc1ccccc1)C(=O)c1ccc(N(C)S(=O)(=O)c2ccc(C)cc2)cc1	-	15µM	18µM	-	-
COc1cc(OC)cc(C(=O)N2CCC3(CC2)NCCc2[nH]cnc23)c1	-	-	-	-	-
COc1ccc(C(CNC(=O)c2ccc(S(=O)(=O)N(C)C)cc2)N2CCCCC2)cc1 (configuration not stated)	-	-	-	-	-
Cc1nonc1-c1ccc2c(c1)OCO2	-	-	-	-	-
CC(C)CNC(=O)c1ccc(COc2ccc(Cl)cc2Cl)o1	-	20.6µM	14.6µM	-	?
CN(CCOC(=O)/C=C/c1ccco1)Cc1ccccc1	-	?	-	-	-
CCOC(=O)c1c(C)n(C)c2ccc(OCC(O)CN3CCN(C)CC3)cc12 (configuration not stated)	-	-	-	-	-
CN1/C(=C\C(=S)NC(=O)c2cccc(Br)c2)C(C)(C)c2ccccc21	-	5.2µM	9.2µM	?	-
Cn1c(Oc2ccc(F)cc2)c(C=O)c2ccccc21	-	?	?	-	-92
CCCCn1c(N)c(N(CC(C)C)C(=O)CCNC(=O)c2ccc([N+](=O)[O-])cc2)c(=O)[nH]c1=O	-	-	-	-	-
CC1CC(C)CN(C(=O)c2ccc(-c3ccc([N+](=O)[O-])cc3)o2)C1 (configuration not stated)	-	16µM	16µM	-	?
CC(C)CN(CC(C)C)C(=S)NC1CCCCC1	-	?	?	-	-
CCCn1nnc(NC(=O)c2ccc(-c3cc(Cl)ccc3Cl)o2)n1	-	?	-	-	-
O=C(c1ccccn1)c1cc2ccccc2n1S(=O)(=O)c1ccccc1	-	?	?	-	-
Cc1[nH]c2ccccc2c1N=Nc1c(C)n(C)n(-c2ccccc2)c1=O	-	?	21µM	-	-
Cc1ccc(NC(=O)COc2ccccc2)cc1Cl	-	-	-	-	-51
Cc1ccc(S(=O)(=O)N(C)CC(=O)Nc2cc(C)ccn2)cc1	-	-	-	-	-
O=C(O)c1cc(N2CCCCC2)ccn1	-	-	-	-	-
CC1CCc2sc3ncn4nc(C(=O)NCc5ccco5)nc4c3c2C1 (configuration not stated)	-	?	?	-	-
COc1cc(OC)cc(-c2c(-c3ccc(F)cc3)c3cc(-c4cnc(OC)nc4)ccc3n2C)c1	-	13µM	16.4µM	-	-
COc1ccc(C(=O)CCC(=O)N2CCN(c3cccc(Cl)c3)CC2)cc1	-	23µM	16µM	-	-
SMILES	HT1080-NT tox	TDP1 cell noCPT	TDP1 cell CPT	HT1080 IDH1KD tx	IL1B secr inh
CCC1CCc2c(sc3nc(SCC(=O)NCc4ccco4)n(-c4ccccc4)c(=O)c23)C1 (configuration not stated)	-	?	29.1µM	-	-
COCCNc1ncnc2c1cnn2-c1cc(Cl)ccc1C	.	?	-	.	.
CCCN(C(=O)c1cc2c(Cl)nc3ccccc3c2s1)c1cccc(C)c1	.	26µM	21µM	.	.
CCC(=O)Nc1ccc(Cl)c(NC(=O)c2c(OC)cccc2OC)c1	-	-	-	-	-
COc1ccccc1CNc1nc(NCc2cccc(OC)c2OC)c2sccc2n1	21µM	7.3µM	4.6µM	?	-90
COc1cc2ncc(C(=O)c3ccccc3)c(N3CCN(Cc4ccccc4)CC3)c2cc1OC	?	18µM	?	-	-77
COc1ccc(C(c2sc3ncnn3c2O)N2CC(C)OC(C)C2)cc1OC (configuration not stated)	-	-	-	-	-
O=C(CSc1nnnn1-c1ccc2c(c1)OCO2)NCc1ccccc1	?	15µM	15µM	13µM	-
COc1cccc(CNC(=O)CSCc2cnn(-c3ccccc3)c2-n2cccc2)c1OC	-	?	25.9µM	-	?
O=C(Nc1nccs1)c1ccc(-c2ccccc2Cl)o1	?	?	?	-[9.24 µM]	-88.9
OC(c1ccccc1)c1nc(-c2cc(F)cc(F)c2)cs1 (configuration not stated)	?	?	?	?	-
COc1ccccc1/C=C/c1nc(S(=O)(=O)c2ccccc2)c(NCCN(C)C)o1	-	21µM	?	-	-
CC(C)C(=O)NC(Nc1ccccc1F)C(Cl)(Cl)Cl (configuration not stated)	-	?	?	-	-
C/C(=N\NC(=O)c1ccccc1NC(=O)c1ccc(Cl)cc1)c1ccncc1	0.52µM	1.2µM	0.92µM	1.3µM	-
CC1(C)CC(N(Cc2ccc(F)cc2)C(=O)c2ccc(F)cc2)CCO1 (configuration not stated)	-	?	-	-	-
CS(=O)(=O)N1CCC(C(=O)N2CCN(c3ccc(F)cc3)CC2)CC1	-	-	-	-	-
O=C1N/C(=C/c2ccc(Br)cc2)C(O)=C1C=NCc1ccccc1	?	2.3µM	2.9µM	?	-
COc1ccccc1C(=O)NC(CCSC)C(=O)NCC(c1cccs1)N1CCOCC1 (configuration not stated)	-	-	-	-	-
Cc1cc2ccccc2n1CCNC(=O)c1ccc(S(=O)(=O)N2CCCCC2)cc1	-	?	-	-	-
Cc1ccc(C(=O)c2oc3ccccc3c2NC(=O)c2cc(-c3ccccc3)on2)cc1F	.	-	-	.	.
O=C(CNC(=O)c1ccc(Br)o1)NNC(=O)c1ccccc1F	-	-	-	-	-
COc1ccc(CCn2c(=O)c3cccnc3n(Cc3ccc([N+](=O)[O-])cc3)c2=O)cc1OC	-	16.4µM	?	-	-
COc1ccc2oc(C(=O)Nc3ccc(S(=O)(=O)N(C)C4CCN(C)CC4)cc3)c(C)c2c1	23µM	18µM	?	18µM	?
